Results filed as inconclusive are left out. Activity calls are given as the source filed them. How the source made its calls, unless noted: active means hit-call score of the fitted dose curve at least 0.9, where 1 is the maximum; inactive means score below 0.9.

Experiment [1] is described as follows: ATG_TAL_CIS: Attagene CIS-FACTORIAL HepG2 Assay for human TAL Basal Promoter (AID 2282966).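 Further: background control endpoint measuring basal TAL promoter reporter mRNA not a specific factor.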 Conditions: HepG2 Attagene cis-factorial TAL promoter reporter; actives raise or lower the signal. The gist of the method:
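Background-control endpoint: basal TAL promoter reporter transcripts in transiently transfected HepG2, measured 24 h after dosing. Read-out by RT-PCR with fluorescent primer extension and capillary electrophoresis; gain or loss of signal fitted relative to DMSO.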

The nature of experiment [2]: ATG_TGFb_CIS: Attagene CIS-FACTORIAL HepG2 Assay for human Transforming Growth Factor (TGF) (AID 2282967). The note with it: HepG2 Attagene CIS TGFb reporter, mRNA transcription; actives raise or lower the signal. Put shortly: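 Multiplexed cis-reporter HepG2 system, 24 h treatment; mRNA induction read by fluorescence after RT-PCR and CE; DMSO negative control, bidirectional curve fitting.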

Experiment [3] in a line: ATG_VDRE_CIS: Attagene CIS-FACTORIAL HepG2 Assay for human Vitamin D Receptor Element (VDRE) (AID 2282968). Conditions: HepG2 VDRE cis-reporter transcription, actives raise or lower the signal. Put shortly: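 Compounds were applied for 24 h to HepG2 cells transfected with promoter-regulated reporter units. Total RNA was reverse-transcribed, and reporter amplicons were fluorescently labelled and sized by capillary electrophoresis.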

Experiment [4] has as its target Estrogen receptor (Homo sapiens) (UniProt P03372). Nature of the experiment: ATG_ERa_TRANS: Attagene TRANS-FACTORIAL HepG2 Assay for human Estrogen Receptor alpha (ERa) (AID 2282970; active means hit-call score of the fitted dose curve at least 0.9, where 1 is the maximum). Conditions: HepG2 Attagene TRANS ERa GAL4 reporter, mRNA. Put shortly:
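Reporter transcripts were measured 24 h after dosing by RT-PCR with fluorescent primer extension and capillary electrophoresis. The system is transiently transfected HepG2 expressing exogenous NR-Gal4 chimeras driving GAL4-UAS reporters; DMSO is the baseline.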

The target of experiment [5] is X-box-binding protein 1 (Homo sapiens) (UniProt P17861). Nature of the experiment: ATG_Xbp1_CIS: Attagene CIS-FACTORIAL HepG2 Assay for human X-box Binding Protein 1 (XBP1) (AID 2282972). The note with it: HepG2 XBP1 cis-element reporter, Attagene multiplex; actives raise or lower the signal. Put shortly: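 Multiplexed cis-reporter readout in transfected HepG2 liver cells. Exposure lasted 24 hours. Activity in either direction was fitted against DMSO as negative control and baseline.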

Experiment [6] is described as follows: ATG_GAL4_TRANS: Attagene TRANS-FACTORIAL HepG2 Assay for GAL4 (Internal Marker) (AID 2282976; active means hit-call score of the fitted dose curve at least 0.9, where 1 is the maximum). Conditions: HepG2 Attagene TRANS GAL4 internal marker reporter. The gist of the method: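 In transfected human HepG2 liver cells dosed 24 h, GAL4 reporter mRNA serves as a baseline marker. Detection by RT-PCR with fluorescent capillary electrophoresis, activity fitted upward relative to DMSO.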

Experiment [7] concerns the target Bile acid receptor (Homo sapiens) (UniProt Q96RI1). Nature of the experiment: ATG_FXR_TRANS: Attagene TRANS-FACTORIAL HepG2 Assay for Farnesoid X Receptor (FXR) (AID 2282979; active means hit-call score of the fitted dose curve at least 0.9, where 1 is the maximum;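 further: hits raise reporter mRNA above DMSO so AC50 marks FXR activation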). Conditions: HepG2 Attagene TRANS FXR-GAL4 reporter transcription. Put shortly: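 Reporter transcripts from transfected HepG2 cells were measured 24 h after dosing, using RT-PCR with capillary electrophoresis of 6-FAM-labelled fragments. The read-out reflects activity of exogenous FXR-Gal4 chimera on GAL4-UAS units, with induction relative to DMSO.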

Experiment [8] deals with Hepatocyte nuclear factor 4-alpha (Homo sapiens) (UniProt P41235). Nature of the experiment: ATG_HNF4a_TRANS: Attagene TRANS-FACTORIAL HepG2 Assay for human Hepatocyte Nuclear Factor 4 alpha (HNF4a) (AID 2282982; active means hit-call score of the fitted dose curve at least 0.9, where 1 is the maximum). The note with it: HepG2 HNF4a transactivation reporter, mRNA readout. Put shortly: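 Endpoint reflects transcriptional activation of a GAL4-UAS reporter by an HNF4a-GAL4 chimera in transfected HepG2 cells, 24 h post-dosing. Fluorescence from RT-PCR products separated by capillary electrophoresis; DMSO baseline.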

Experiment [9] in a line: ATG_M_06_TRANS: Attagene TRANS-FACTORIAL HepG2 Assay for M06 Transcription Factor (Internal Marker) (AID 2282983; active means hit-call score of the fitted dose curve at least 0.9, where 1 is the maximum). The note with it: HepG2 Attagene TRANS M06 internal marker reporter. Put shortly: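 Background-control reporter readout: after 24 h chemical exposure of transiently transfected HepG2 (GAL4-UAS reporter units), mRNA quantified by RT-PCR with fluorescent labeling and capillary electrophoresis. Gain-of-signal fitting against DMSO baseline.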

The target in experiment [10] is Transcriptional activator Myb (Homo sapiens) (UniProt P10242). The experiment in a line: ATG_Myb_CIS: Attagene CIS-FACTORIAL HepG2 Assay for human Myeloblastosis (Myb) Proto-Oncogene Transcription Factor (AID 2282986). Conditions: HepG2 Attagene CIS-FACTORIAL Myb reporter transcription; actives raise or lower the signal. Put shortly:
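Using HepG2 liver cells bearing transiently transfected cis-promoter reporter constructs, the assay measures induction or loss of reporter mRNA after 24 hours of dosing. Detection used fluorescently labeled RT-PCR products separated by capillary electrophoresis.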

Experiment [11] concerns the target Nuclear respiratory factor 1 (Homo sapiens) (UniProt Q16656). Nature of the experiment: ATG_NRF1_CIS: Attagene CIS-FACTORIAL HepG2 Assay for human Nuclear Respiratory Factor 1 (NRF1) Orphan Gene (AID 2282987). Conditions: HepG2 NRF1 cis-element reporter, Attagene multiplex; actives raise or lower the signal. The gist of the method:
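Reporter mRNA induction or loss in HepG2 cells after 24 h dosing; cis-regulated reporter constructs report endogenous transcription-factor activity. Quantified by RT-PCR/capillary electrophoresis fluorescence, DMSO-referenced.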

The target in experiment [12] is Nuclear receptor subfamily 1 group I member 3 (Homo sapiens) (UniProt Q14994). The experiment in a line: ATG_CAR_TRANS: Attagene TRANS-FACTORIAL HepG2 Assay for human Constitutive Androstane Receptor (CAR) (AID 2282969; active means hit-call score of the fitted dose curve at least 0.9, where 1 is the maximum;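 further: activators raise reporter mRNA above DMSO so AC50 marks induction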). Conditions: HepG2 Attagene TRANS-FACTORIAL CAR reporter. Put shortly: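 Transiently transfected HepG2, multiplex TRANS reporters (CAR-Gal4 chimera driving GAL4-UAS reporter). 24 h dosing. Readout: reporter transcript by RT-PCR + capillary electrophoresis, fluorescence intensity; positive direction vs DMSO.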

The target of experiment [13] is Nuclear receptor subfamily 4 group A member 2 (Homo sapiens) (UniProt P43354). The experiment in a line: ATG_NURR1_TRANS: Attagene TRANS-FACTORIAL HepG2 Assay for human Nuclear Receptor Related Protein 1 (NURR1) (AID 2282985; active means hit-call score of the fitted dose curve at least 0.9, where 1 is the maximum). Conditions: HepG2 Attagene TRANS reporter, mRNA readout. Put shortly: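 Endpoint: reporter mRNA increase relative to DMSO. HepG2 cells transfected with reporter units, treated 24 h; RNA processed by RT-PCR, labelling, HpaI digestion and capillary electrophoresis.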

For experiment [14], the target named is Steroid hormone receptor ERR1 (Homo sapiens) (UniProt P11474). Nature of the experiment: ATG_ERRa_TRANS: Attagene TRANS-FACTORIAL HepG2 Assay for human Estrogen-Related Receptor alpha (ERRa) (AID 2282971; active means hit-call score of the fitted dose curve at least 0.9, where 1 is the maximum). The note with it: HepG2 Attagene TRANS reporter, ERRa transactivation. The gist of the method:
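Reporter transcripts from ERRa-Gal4 chimera activity measured in transiently transfected human HepG2 cells 24 hours after dosing, using RT-PCR with 6-FAM primer extension, HpaI digestion and capillary electrophoresis; DMSO is baseline.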

Experiment [15] can be described thus: ATG_M_19_TRANS: Attagene TRANS-FACTORIAL HepG2 Assay for M19 Transcription Factor (Internal Marker) (AID 2282974; active means hit-call score of the fitted dose curve at least 0.9, where 1 is the maximum). Conditions: HepG2 Attagene TRANS-FACTORIAL M19 internal marker reporter. The gist of the method: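 Multiplexed TRANS format: HepG2 liver cells bearing transient GAL4-UAS reporter units, chemical treatment 24 h, reporter transcripts quantified by RT-PCR plus capillary electrophoresis. DMSO defines baseline.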

Experiment [16] deals with Estrogen-related receptor gamma (Homo sapiens) (UniProt P62508). The experiment in a line: ATG_ERRg_TRANS: Attagene TRANS-FACTORIAL HepG2 Assay for human Estrogen-Related Receptor gamma (ERRg) (AID 2282977; active means hit-call score of the fitted dose curve at least 0.9, where 1 is the maximum;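 further: hits increase reporter signal over DMSO so potencies reflect activators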). The note with it: HepG2 Attagene TRANS reporter, ERRg transactivation. Put shortly:
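Exogenous NR-Gal4 chimera activity measured as reporter transcript induction after 24 h in transiently transfected HepG2 cells. RNA reverse-transcribed, PCR-amplified, 6-FAM-labelled and resolved by capillary electrophoresis; increase over DMSO baseline.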

Experiment [17] addresses Glucocorticoid receptor (Homo sapiens) (UniProt P04150). Nature of the experiment: ATG_GR_TRANS: Attagene TRANS-FACTORIAL HepG2 Assay for human Glucocorticoid Receptor (GR) (AID 2282978; active means hit-call score of the fitted dose curve at least 0.9, where 1 is the maximum;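 further: activators score as hits since higher reporter transcript over DMSO is fitted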). Conditions: HepG2 Attagene TRANS GR reporter, mRNA transcription. Put shortly: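 Transiently transfected HepG2 cells express chimeric NR-GAL4 proteins acting on GAL4-UAS reporter units. Compounds are applied for 24 h. mRNA induction over DMSO is measured by capillary electrophoresis.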

Experiment [18] can be described thus: ATG_M_32_TRANS: Attagene TRANS-FACTORIAL HepG2 Assay for M32 Transcription Factor (Internal Marker) (AID 2282984; active means hit-call score of the fitted dose curve at least 0.9, where 1 is the maximum). The note with it: HepG2 Attagene TRANS M32 internal marker reporter. The gist of the method:
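Internal-marker readout from a multiplexed transcription reporter panel. HepG2 cells were transfected with GAL4-UAS reporter units, treated 24 hours, and reporter transcript levels determined by fluorescence after RT-PCR and capillary separation.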

Experiment [19] deals with Oxysterols receptor LXR-beta (Homo sapiens) (UniProt P55055). The experiment in a line: ATG_LXRb_TRANS: Attagene TRANS-FACTORIAL HepG2 Assay for human Liver X Receptor beta (LXRb) (AID 2282981; active means hit-call score of the fitted dose curve at least 0.9, where 1 is the maximum). Conditions: HepG2 Attagene TRANS GAL4-LXRb reporter, mRNA. The gist of the method: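 Multiplexed reporter assay, HepG2, 24 h dosing. Fluorescence of labelled RT-PCR products after capillary electrophoresis gives transcript level; positive fitting direction relative to DMSO.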

Sequence of Transcriptional activator Myb (Homo sapiens) (P10242 whole entry, looked up): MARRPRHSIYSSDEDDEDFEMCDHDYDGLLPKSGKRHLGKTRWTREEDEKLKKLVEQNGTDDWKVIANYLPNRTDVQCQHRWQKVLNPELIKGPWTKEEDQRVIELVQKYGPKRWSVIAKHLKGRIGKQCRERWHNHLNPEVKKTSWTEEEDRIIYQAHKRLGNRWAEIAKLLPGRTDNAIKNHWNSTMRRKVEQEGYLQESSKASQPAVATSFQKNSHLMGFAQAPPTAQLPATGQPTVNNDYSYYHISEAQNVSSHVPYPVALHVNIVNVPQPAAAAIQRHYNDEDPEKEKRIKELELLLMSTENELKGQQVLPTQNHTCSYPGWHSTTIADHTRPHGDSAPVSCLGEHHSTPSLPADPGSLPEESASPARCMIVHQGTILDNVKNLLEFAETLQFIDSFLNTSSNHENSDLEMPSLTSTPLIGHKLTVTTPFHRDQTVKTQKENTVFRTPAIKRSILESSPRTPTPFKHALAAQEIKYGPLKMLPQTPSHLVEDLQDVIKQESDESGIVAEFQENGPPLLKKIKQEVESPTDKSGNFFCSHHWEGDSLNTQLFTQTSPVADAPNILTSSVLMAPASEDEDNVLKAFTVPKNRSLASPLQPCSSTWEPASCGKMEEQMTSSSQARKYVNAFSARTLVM
Sequence of Estrogen receptor (Homo sapiens) (P03372 whole entry, looked up, the tested form may be a part): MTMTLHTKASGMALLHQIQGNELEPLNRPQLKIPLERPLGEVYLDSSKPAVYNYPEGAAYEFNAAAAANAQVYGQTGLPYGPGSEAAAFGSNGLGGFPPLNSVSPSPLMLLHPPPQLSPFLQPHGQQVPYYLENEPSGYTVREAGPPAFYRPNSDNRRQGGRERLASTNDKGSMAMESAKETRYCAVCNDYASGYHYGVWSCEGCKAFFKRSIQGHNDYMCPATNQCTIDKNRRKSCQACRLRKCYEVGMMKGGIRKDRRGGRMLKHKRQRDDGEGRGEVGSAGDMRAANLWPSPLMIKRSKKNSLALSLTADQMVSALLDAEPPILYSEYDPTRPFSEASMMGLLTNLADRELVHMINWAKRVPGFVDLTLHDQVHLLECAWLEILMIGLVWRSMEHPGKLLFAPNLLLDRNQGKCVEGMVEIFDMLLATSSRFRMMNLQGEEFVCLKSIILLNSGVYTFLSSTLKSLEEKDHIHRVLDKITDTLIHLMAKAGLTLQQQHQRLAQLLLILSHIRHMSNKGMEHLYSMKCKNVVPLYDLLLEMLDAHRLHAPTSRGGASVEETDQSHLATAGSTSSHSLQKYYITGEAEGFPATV
Sequence of Nuclear receptor subfamily 1 group I member 3 (Homo sapiens) (Q14994 whole entry, looked up, the tested form may be a part): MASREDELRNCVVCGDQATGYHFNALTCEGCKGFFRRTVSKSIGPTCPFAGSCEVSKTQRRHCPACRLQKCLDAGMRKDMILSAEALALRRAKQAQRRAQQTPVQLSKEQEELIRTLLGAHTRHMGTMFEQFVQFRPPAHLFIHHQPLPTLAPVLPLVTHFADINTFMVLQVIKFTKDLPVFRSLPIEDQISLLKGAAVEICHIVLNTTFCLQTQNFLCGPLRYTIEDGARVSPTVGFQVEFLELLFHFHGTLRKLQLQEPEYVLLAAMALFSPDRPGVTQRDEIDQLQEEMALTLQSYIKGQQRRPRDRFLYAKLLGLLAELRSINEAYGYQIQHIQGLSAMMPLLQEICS
Sequence of Hepatocyte nuclear factor 4-alpha (Homo sapiens) (P41235 whole entry, looked up, the tested form may be a part): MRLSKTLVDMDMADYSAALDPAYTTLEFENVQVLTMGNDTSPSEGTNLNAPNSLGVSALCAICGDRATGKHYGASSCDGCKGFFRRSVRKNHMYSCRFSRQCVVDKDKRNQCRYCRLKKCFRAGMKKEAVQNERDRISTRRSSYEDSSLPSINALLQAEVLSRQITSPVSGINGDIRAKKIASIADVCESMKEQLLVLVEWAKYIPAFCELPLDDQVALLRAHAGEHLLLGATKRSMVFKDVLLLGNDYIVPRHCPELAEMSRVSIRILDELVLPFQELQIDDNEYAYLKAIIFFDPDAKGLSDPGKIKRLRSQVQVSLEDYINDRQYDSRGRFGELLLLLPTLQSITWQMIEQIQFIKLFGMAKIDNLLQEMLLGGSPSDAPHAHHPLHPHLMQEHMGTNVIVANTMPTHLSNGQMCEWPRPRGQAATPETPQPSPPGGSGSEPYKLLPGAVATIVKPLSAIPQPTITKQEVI
Sequence of X-box-binding protein 1 (Homo sapiens) (P17861 whole entry, looked up): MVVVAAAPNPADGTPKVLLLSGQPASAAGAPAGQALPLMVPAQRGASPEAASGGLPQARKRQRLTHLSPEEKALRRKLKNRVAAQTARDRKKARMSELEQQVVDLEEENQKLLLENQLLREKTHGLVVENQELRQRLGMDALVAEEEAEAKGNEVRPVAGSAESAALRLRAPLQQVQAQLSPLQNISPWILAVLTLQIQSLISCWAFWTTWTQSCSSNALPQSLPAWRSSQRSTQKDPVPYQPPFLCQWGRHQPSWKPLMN
Sequence of Nuclear respiratory factor 1 (Homo sapiens) (Q16656 whole entry, looked up): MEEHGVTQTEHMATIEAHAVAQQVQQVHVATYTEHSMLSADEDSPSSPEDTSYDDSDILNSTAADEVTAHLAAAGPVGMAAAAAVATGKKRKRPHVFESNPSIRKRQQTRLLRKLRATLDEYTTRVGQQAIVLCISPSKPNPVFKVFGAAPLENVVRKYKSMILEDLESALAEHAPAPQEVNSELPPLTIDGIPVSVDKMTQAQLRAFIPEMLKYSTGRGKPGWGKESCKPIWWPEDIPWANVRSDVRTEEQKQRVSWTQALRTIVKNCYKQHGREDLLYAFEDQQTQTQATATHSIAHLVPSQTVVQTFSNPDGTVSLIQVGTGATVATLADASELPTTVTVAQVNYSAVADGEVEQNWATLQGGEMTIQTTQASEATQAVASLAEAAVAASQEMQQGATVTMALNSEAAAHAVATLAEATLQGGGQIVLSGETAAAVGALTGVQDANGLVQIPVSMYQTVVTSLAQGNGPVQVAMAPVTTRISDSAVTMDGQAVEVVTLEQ
Sequence of Nuclear receptor subfamily 4 group A member 2 (Homo sapiens) (P43354 whole entry, looked up): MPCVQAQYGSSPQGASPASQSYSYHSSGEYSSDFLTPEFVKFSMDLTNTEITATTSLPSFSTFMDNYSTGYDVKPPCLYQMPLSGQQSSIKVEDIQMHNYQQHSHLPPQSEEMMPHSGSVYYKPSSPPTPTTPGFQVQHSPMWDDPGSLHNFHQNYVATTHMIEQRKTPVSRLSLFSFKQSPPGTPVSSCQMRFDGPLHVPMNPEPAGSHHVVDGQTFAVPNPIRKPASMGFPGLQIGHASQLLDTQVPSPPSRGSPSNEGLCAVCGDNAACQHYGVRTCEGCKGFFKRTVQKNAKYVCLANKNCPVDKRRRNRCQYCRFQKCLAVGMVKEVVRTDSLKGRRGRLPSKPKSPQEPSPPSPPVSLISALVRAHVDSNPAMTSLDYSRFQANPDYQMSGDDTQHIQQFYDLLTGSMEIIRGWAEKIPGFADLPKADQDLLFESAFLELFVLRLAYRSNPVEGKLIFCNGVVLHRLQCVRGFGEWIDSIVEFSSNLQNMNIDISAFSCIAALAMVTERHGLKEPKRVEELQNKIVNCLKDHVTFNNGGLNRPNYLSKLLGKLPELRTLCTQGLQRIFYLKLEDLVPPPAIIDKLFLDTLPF
Sequence of Bile acid receptor (Homo sapiens) (Q96RI1 whole entry, looked up, the tested form may be a part): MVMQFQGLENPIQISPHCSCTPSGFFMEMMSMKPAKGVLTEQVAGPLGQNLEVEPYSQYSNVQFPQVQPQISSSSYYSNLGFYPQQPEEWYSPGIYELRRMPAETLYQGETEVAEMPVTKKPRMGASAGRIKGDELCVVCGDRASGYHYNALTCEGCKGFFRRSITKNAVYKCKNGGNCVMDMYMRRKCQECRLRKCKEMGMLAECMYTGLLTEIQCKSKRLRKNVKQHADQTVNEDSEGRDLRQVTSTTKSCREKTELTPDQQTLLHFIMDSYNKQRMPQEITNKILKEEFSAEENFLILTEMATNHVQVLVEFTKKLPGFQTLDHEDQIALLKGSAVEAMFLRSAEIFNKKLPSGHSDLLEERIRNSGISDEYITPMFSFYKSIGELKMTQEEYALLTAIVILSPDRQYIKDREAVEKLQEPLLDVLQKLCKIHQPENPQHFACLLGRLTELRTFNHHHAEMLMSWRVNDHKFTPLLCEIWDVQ
Sequence of Glucocorticoid receptor (Homo sapiens) (P04150 whole entry, looked up, the tested form may be a part): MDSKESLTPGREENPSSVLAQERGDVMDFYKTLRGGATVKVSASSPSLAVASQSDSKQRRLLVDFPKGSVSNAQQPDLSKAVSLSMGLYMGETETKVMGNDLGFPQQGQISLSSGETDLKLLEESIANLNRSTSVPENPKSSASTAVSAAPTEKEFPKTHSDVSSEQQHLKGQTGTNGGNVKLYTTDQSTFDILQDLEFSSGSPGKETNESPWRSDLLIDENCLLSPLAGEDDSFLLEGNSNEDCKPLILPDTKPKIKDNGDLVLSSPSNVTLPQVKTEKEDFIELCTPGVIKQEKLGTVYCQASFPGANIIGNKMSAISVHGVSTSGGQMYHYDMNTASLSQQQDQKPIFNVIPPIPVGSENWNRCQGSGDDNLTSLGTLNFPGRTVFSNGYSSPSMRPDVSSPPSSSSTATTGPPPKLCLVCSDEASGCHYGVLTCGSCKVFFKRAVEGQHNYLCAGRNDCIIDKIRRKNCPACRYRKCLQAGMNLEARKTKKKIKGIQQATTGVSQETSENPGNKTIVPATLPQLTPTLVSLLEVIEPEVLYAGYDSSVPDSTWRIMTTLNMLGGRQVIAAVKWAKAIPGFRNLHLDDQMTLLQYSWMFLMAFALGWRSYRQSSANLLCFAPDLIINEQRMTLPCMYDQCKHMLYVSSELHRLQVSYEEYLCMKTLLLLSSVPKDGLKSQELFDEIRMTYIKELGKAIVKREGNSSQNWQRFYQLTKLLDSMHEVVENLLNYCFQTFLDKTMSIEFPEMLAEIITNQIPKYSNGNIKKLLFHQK

Regarding `COCc1nnc(-c2ccc[n+]([O-])c2)n1-c1c(Cl)c(Cl)cc2[nH]c(=O)c(=O)[nH]c12`, the molecule was classed as inactive in experiment [1], in experiment [2], in experiment [3], in [4], in experiment [5] and in [6]. In addition, the result in experiment [7], in experiment [8], in experiment [9], in [10] and in experiment [11] was inactive.

For `CNC(C)=O`, the call in experiment [1], in experiment [2], in experiment [3], in experiment [12], in experiment [4] and in [5] was inactive. Also, the result in experiment [9], in experiment [13] and in experiment [10] was inactive.

Regarding `Cc1nc(-c2ccccn2)ncc1C(=O)Nn1cc(C)c2cc(F)ccc21`, the call in experiment [1], in [2], in experiment [3], in experiment [12], in experiment [14] and in [5] was inactive. Also, the result in [15], in experiment [6], in experiment [16], in experiment [10] and in experiment [11] was inactive.

Consider `O=C1CN(N=Cc2ccc([N+](=O)[O-])o2)C(=O)N1`, for which the result in experiment [1], in [2], in [3], in experiment [5], in experiment [15] and in [17] was inactive. The call in experiment [9], in experiment [18] and in experiment [10] was inactive. In addition, the AC50 in [4] is 32.1 µM (active).

Take `CC(C)CC(C)O` (stereo not drawn): the result in [1], in [2], in experiment [3], in experiment [12], in experiment [5] and in experiment [15] was inactive. The outcome in experiment [6], in [8] and in experiment [10] was inactive.

Consider `CCCCCCCC/C=C\CCCCCCCC(=O)OC[C@@H](O)[C@H]1OC[C@H](O)[C@H]1O`, for which the outcome in experiment [1], in experiment [2], in experiment [3], in experiment [4], in [5] and in [15] was inactive. Besides, the molecule was called inactive in experiment [6], in experiment [19], in experiment [8], in [18], in experiment [13] and in experiment [10]. The molecule was called inactive in [11].

Source of the values: PubChem BioAssay (EPA / NIEHS).
